Results on 2 sequences are retold here after PMC7862700, “An all-to-all approach to the identification of sequence-specific readers for epigenetic DNA modifications on cytosine”.

Common to all, as to experiment: DAPPL (digital affinity profiling via proximity ligation, sequencing); 10 mM Tris-HCl pH 7.5, 50 mM NaCl, 1 mM DTT, 4% glycerol, room temperature, 30 min; GST-TFs on glutathione beads, 16-mer random dsDNA library, 0.1% formaldehyde crosslink after washing; high values mean tight binding
Holding throughout (details): protein: recombinant; tags: N-terminal GST; dsDNA, one strand shown

The target of one assay is T1, FLI1 (Homo sapiens, UniProt Q01543 1-452).
T1 sequence: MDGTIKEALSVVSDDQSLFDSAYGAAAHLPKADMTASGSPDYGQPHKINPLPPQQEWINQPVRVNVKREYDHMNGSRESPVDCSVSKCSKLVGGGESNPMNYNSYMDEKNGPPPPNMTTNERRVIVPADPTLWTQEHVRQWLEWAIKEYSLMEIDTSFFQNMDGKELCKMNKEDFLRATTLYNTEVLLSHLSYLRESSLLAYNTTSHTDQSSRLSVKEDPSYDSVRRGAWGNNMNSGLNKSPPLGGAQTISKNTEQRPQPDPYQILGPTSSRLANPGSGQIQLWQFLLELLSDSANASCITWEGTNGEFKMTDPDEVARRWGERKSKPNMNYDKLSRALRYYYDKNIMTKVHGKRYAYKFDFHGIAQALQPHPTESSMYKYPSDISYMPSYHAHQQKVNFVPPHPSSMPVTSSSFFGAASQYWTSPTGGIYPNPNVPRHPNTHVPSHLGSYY
In short, it runs like this:
(§1)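 After expression in yeast as GST fusions, human transcription factors were bound to glutathione beads, DNA-barcoded and mixed with a tag-only sample. The pools were incubated with 200 nmole of a 16-mer random double-stranded DNA library in Tris/NaCl/DTT/glycerol buffer (30 min, room temperature), washed and crosslinked with 0.1% formaldehyde. Proximity ligation with BsaI/T4 ligase ran for 1 h at 37 °C, before PCR amplification and sequencing on an Illumina NextSeq500. Binding signal is a hexamer's read frequency for a factor divided by its frequency for the tag-only sample.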

In the next assay the target is T2, GABPA (Homo sapiens, UniProt Q06546 1-454).
T2 sequence: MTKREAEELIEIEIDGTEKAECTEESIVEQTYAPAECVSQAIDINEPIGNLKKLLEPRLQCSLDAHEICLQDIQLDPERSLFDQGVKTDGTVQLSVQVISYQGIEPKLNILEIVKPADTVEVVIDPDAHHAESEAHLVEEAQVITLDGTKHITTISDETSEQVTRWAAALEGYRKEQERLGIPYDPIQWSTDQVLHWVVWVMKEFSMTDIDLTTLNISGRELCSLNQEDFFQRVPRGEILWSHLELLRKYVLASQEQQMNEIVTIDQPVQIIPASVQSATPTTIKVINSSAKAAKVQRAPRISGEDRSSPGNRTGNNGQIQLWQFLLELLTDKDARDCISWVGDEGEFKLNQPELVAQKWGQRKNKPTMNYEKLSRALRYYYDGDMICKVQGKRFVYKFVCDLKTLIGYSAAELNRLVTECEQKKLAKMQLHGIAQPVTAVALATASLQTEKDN
In short, it runs like this:
as §1

The target in the next assay is T3, ERG (Homo sapiens, UniProt P11308 1-479).
T3 sequence: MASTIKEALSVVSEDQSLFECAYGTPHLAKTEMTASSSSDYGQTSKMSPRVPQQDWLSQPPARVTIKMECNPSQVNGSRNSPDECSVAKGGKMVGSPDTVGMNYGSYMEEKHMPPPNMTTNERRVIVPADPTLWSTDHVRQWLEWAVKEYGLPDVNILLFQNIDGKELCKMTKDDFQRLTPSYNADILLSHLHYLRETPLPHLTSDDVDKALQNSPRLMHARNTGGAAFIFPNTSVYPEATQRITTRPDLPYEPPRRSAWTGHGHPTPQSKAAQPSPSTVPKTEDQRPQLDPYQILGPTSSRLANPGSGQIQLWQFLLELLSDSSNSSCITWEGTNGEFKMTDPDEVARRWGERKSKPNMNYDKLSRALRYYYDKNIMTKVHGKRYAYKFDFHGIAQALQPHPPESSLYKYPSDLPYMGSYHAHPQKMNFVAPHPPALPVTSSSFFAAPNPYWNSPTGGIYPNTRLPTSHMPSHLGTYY
In short, it runs like this: as §1

For the next assay, the target named is T4, EHF (Homo sapiens, UniProt Q9NZC4 1-300).
T4 sequence: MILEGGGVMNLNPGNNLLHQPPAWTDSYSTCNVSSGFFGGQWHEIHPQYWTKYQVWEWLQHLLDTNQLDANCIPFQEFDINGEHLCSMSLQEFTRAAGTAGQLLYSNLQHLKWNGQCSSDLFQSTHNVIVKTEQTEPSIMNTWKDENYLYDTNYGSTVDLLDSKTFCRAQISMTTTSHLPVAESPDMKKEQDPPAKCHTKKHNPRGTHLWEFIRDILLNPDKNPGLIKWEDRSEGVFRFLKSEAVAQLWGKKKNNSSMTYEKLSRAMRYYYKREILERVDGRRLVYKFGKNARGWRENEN
In short, it runs like this: as §1

The next assay concerns the target SPI1 (Homo sapiens, UniProt P17947 1-270). In short, it runs like this:
as §1

For the next assay, the target named is SPIB (Homo sapiens, UniProt Q01892 1-262). Summed up:
as §1

The next assay addresses T5, FEV (Homo sapiens, UniProt Q99581 1-238).
T5 sequence: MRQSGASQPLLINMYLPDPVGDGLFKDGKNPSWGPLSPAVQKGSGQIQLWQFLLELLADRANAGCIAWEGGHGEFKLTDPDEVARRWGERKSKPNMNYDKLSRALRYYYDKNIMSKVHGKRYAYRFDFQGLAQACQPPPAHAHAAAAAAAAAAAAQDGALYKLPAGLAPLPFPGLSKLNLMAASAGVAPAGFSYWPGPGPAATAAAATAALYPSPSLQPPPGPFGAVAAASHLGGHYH
In short, it runs like this: as §1

A further assay concerns the target ETV5 (Homo sapiens, UniProt P41161 1-510). Summed up: as §1
The next assay addresses T6, SPIC (Homo sapiens, UniProt Q8N5J4 1-248).
T6 sequence: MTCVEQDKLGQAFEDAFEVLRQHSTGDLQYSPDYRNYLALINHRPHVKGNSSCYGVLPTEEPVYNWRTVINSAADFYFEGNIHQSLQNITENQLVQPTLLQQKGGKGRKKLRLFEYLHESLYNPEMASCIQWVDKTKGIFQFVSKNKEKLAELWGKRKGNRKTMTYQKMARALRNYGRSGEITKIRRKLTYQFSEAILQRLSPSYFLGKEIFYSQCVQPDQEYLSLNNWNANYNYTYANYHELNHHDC
Summed up:
as §1

In a further assay the target is ELF4 (Homo sapiens, UniProt Q99607 1-663). Summed up: as §1
ELF4, sequence (Q99607 whole entry): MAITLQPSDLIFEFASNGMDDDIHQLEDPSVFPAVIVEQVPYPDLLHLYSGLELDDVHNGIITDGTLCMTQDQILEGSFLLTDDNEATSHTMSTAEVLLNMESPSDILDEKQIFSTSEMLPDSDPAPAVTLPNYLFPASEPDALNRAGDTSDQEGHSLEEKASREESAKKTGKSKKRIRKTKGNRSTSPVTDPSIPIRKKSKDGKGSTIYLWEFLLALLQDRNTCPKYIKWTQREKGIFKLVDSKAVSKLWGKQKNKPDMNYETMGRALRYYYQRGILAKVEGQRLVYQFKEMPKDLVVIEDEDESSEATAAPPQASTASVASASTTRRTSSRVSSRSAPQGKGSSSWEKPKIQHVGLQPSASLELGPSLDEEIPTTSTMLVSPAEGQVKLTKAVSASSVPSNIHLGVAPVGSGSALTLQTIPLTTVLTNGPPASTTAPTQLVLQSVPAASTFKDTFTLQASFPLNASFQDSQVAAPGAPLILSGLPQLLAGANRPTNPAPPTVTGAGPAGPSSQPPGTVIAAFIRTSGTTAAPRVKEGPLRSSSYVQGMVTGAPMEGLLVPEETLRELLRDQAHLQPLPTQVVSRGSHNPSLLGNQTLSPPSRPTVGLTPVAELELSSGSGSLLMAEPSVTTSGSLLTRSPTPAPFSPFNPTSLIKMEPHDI
In the next assay the target is ETV1 (Homo sapiens, UniProt P50549 1-477). In short, it runs like this: as §1
ETV1, sequence (P50549 whole entry): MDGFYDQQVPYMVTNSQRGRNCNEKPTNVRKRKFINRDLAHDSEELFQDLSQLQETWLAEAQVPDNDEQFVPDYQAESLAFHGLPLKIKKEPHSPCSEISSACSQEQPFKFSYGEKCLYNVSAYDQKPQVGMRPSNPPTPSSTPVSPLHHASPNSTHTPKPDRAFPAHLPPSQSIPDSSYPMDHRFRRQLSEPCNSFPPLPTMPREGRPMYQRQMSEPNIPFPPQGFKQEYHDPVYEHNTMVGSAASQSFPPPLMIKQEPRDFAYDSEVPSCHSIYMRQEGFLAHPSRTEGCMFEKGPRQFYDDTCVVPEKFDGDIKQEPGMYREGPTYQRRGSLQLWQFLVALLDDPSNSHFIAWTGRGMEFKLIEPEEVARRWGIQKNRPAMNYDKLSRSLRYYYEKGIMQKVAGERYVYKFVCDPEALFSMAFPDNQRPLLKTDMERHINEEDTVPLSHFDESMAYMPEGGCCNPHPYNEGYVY
Another assay concerns the target T7, ETV3L (Homo sapiens, UniProt Q6ZN32 1-361).
T7 sequence: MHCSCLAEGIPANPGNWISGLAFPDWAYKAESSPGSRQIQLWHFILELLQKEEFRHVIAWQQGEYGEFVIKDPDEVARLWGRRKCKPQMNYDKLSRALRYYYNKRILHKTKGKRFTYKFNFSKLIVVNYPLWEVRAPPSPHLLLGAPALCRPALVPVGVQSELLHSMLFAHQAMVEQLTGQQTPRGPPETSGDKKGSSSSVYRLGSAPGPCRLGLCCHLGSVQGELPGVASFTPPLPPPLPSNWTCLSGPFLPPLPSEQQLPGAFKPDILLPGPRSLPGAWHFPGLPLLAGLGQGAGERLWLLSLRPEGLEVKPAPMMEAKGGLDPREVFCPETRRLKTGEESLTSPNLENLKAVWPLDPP
Summed up: as §1

A further assay addresses ETV6 (Homo sapiens, UniProt P41212 1-452). Summed up: as §1
Another assay has as its target T8, ELK1 (Homo sapiens, UniProt P19419 1-428).
T8 sequence: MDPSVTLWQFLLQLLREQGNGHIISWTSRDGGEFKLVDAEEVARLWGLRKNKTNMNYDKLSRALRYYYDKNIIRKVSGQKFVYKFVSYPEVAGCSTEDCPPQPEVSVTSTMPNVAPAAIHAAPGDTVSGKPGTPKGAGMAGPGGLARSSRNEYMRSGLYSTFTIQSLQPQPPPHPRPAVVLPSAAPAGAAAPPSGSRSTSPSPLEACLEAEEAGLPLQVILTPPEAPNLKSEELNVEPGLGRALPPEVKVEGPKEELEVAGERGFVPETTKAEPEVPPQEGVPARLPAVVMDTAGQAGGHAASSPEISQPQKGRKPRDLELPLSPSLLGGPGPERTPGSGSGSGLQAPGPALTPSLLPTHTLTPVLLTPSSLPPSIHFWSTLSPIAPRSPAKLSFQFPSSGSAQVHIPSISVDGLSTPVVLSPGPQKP
In short, it runs like this:
as §1

A further assay concerns the target ELF1 (Homo sapiens, UniProt P32519 1-619). Summed up: as §1
A further assay has as its target T9, ERF (Homo sapiens, UniProt P50548 1-548).
T9 sequence: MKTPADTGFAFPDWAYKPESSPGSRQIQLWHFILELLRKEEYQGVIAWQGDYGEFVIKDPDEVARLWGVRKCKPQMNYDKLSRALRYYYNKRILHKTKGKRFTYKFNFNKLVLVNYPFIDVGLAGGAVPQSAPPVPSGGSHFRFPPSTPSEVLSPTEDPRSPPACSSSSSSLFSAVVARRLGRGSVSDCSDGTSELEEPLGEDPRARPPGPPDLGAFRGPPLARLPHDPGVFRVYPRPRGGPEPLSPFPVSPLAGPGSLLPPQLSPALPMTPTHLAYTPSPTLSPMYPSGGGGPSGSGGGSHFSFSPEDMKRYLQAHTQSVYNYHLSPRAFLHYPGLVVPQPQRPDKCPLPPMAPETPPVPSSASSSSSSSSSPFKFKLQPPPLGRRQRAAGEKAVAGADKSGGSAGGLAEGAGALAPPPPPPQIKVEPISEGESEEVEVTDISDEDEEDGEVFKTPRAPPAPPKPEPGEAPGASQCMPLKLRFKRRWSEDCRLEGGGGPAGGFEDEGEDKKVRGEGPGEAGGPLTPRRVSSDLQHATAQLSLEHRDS
Summed up:
as §1

Another assay concerns the target T10, ETS2 (Homo sapiens, UniProt P15036 1-469).
T10 sequence: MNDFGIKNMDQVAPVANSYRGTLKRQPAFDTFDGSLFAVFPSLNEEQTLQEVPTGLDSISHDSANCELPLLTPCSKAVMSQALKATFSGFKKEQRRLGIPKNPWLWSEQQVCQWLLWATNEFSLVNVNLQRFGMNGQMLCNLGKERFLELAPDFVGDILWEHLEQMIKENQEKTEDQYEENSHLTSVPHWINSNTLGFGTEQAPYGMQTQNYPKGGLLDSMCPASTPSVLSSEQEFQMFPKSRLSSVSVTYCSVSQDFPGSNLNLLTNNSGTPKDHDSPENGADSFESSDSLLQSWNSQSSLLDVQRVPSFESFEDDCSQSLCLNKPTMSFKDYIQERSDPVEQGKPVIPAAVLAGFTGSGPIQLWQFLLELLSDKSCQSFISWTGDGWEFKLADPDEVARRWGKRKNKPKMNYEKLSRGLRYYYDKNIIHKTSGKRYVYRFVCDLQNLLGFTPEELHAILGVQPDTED
Summed up: as §1

A further assay concerns the target T11, ELF5 (Homo sapiens, UniProt Q9UKW6-2 1-255).
T11 sequence: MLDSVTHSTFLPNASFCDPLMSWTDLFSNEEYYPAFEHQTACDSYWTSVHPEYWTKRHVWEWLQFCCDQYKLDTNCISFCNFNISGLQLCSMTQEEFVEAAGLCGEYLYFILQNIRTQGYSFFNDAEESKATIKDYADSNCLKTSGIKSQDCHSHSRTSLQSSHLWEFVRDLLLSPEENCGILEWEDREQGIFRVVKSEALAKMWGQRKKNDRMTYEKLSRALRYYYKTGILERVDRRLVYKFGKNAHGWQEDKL
Summed up: as §1

In a further assay the target is T12, ETV3 (Homo sapiens, UniProt P41162-2 1-143).
T12 sequence: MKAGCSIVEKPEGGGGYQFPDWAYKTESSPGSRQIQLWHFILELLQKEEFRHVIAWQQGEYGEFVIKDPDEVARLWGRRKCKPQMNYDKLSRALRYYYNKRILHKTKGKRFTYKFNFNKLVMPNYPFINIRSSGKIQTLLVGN
Summed up: as §1

ETV5, sequence (P41161 whole entry): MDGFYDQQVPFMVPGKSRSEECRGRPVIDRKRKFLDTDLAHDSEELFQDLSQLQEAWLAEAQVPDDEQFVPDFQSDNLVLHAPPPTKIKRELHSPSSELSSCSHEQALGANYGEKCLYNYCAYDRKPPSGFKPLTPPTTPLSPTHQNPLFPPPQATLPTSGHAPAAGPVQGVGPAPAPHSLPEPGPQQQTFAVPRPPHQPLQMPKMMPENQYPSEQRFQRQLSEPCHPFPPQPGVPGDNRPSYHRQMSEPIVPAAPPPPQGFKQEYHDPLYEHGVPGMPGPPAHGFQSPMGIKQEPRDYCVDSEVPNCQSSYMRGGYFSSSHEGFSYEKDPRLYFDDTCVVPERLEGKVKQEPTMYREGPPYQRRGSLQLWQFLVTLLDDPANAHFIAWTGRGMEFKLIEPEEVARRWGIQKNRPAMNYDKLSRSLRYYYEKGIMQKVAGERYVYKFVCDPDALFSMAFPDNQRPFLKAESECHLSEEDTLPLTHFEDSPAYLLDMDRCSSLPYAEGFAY
ETV6, sequence (P41212 whole entry): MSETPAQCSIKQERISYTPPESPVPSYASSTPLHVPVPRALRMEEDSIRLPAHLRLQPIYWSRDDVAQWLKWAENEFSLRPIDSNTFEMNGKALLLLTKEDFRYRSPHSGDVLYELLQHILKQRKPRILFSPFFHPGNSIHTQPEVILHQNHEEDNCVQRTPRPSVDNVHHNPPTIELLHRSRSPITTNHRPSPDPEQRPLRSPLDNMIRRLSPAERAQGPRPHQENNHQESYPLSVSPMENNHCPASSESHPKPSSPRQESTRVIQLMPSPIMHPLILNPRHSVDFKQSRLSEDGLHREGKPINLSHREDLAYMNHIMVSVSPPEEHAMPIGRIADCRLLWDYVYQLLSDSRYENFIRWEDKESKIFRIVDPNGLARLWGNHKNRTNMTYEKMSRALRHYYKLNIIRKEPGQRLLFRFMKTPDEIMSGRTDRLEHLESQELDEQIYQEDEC
SPIB, sequence (Q01892 whole entry): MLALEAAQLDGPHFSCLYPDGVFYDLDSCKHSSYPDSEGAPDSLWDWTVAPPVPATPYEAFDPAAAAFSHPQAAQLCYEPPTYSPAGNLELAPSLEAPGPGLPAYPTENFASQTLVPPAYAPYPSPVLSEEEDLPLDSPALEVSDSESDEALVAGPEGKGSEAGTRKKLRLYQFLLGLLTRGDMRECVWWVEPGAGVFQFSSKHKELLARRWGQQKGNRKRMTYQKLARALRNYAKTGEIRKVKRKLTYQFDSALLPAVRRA
ELF1, sequence (P32519 whole entry): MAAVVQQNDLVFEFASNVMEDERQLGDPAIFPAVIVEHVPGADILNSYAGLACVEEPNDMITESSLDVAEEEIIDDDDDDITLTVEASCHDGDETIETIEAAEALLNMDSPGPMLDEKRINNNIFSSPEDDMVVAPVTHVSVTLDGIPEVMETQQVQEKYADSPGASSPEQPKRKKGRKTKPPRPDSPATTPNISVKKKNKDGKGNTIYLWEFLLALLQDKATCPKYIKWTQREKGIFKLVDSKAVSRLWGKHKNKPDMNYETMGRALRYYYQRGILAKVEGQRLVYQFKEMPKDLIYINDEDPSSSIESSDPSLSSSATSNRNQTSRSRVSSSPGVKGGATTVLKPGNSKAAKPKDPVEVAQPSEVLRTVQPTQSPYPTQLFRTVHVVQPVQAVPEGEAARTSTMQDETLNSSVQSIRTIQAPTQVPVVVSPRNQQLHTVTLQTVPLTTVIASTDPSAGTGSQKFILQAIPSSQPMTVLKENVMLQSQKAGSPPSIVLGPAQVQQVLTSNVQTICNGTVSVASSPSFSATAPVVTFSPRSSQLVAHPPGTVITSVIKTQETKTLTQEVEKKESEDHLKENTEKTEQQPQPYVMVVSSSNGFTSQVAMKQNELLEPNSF

Regarding TGTGGC, the binding signal with FLI1 is 1.05 fold enrichment (6-mer frequency, TF over GST control); with GABPA, 1.03 fold enrichment (6-mer frequency, TF over GST control); with ERG it was 1.07 fold enrichment (6-mer frequency, TF over GST control); with EHF, 1.02 fold enrichment (6-mer frequency, TF over GST control); in the assay with SPI1, 1.14 fold enrichment (6-mer frequency, TF over GST control); in the assay with SPIB, 1.09 fold enrichment (6-mer frequency, TF over GST control). In addition, the binding signal with FEV is 1.13 fold enrichment (6-mer frequency, TF over GST control); with ETV5, 1.01 fold enrichment (6-mer frequency, TF over GST control); with SPIC, 1.14 fold enrichment (6-mer frequency, TF over GST control); in the assay with ELF4, 1.02 fold enrichment (6-mer frequency, TF over GST control); with ETV1 it was 1.05 fold enrichment (6-mer frequency, TF over GST control); in the assay with ETV3L, 1.06 fold enrichment (6-mer frequency, TF over GST control). In addition, the binding signal with ETV6 is 1.19 fold enrichment (6-mer frequency, TF over GST control).
With GTACGC, the binding signal was 1.05 fold enrichment (6-mer frequency, TF over GST control) in the assay with FLI1; 1.03 fold enrichment (6-mer frequency, TF over GST control) with ELK1; 1.04 fold enrichment (6-mer frequency, TF over GST control) with GABPA; 1.09 fold enrichment (6-mer frequency, TF over GST control) with ERG; 1.05 fold enrichment (6-mer frequency, TF over GST control) with ELF1; 1.03 fold enrichment (6-mer frequency, TF over GST control) in the assay with EHF. Also, the binding signal is 1.05 fold enrichment (6-mer frequency, TF over GST control) with SPI1; 1.1 fold enrichment (6-mer frequency, TF over GST control) with FEV; 1.08 fold enrichment (6-mer frequency, TF over GST control) in the assay with ETV5; 1.2 fold enrichment (6-mer frequency, TF over GST control) with SPIC; 1.05 fold enrichment (6-mer frequency, TF over GST control) with ELF4; 1.09 fold enrichment (6-mer frequency, TF over GST control) in the assay with ETV1. Further, the binding signal in the assay with ERF is 1.05 fold enrichment (6-mer frequency, TF over GST control); with ETV3L it was 1.11 fold enrichment (6-mer frequency, TF over GST control); with ETS2, 1.06 fold enrichment (6-mer frequency, TF over GST control); in the assay with ELF5, 1.06 fold enrichment (6-mer frequency, TF over GST control); in the assay with ETV3 it was 1.14 fold enrichment (6-mer frequency, TF over GST control); with ETV6 it was 1.07 fold enrichment (6-mer frequency, TF over GST control).
